Laboratory results reported in PubChem BioAssay AID1159580 (chemical genetic matrix, 2015).
Hit rate of the full screen: of about 5,500 compounds, about 2,000 (36%) were called active. Roughly 18% stayed inconclusive and do not appear here. Cut-off read from the data, not from the text of the source: active = normalized growth mostly below about 0.91 (no sharp cut-off); inconclusive = no clear call, values can overlap the other calls; inactive = mostly above about 0.92. The list shows a part of the results.

Test: chemical genetic growth profiling, strain panel (AID 1159580);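 note: tested at 20 µM; growth read once vehicle control cultures reached saturation at 30 °C; 1 = growth at the plate median or of vehicle wells; lower values mean less growth of the strain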
Conditions: growth OD

Measured: normalized growth

O=C(O)c1ccccc1O
inactive: S. cerevisiae deletion strains, locus YJR066W, strain TOR1, stronger effect = lower value 0.951 | S. cerevisiae deletion strains, locus YJR075W, strain HOC1, stronger effect = lower value 1.01 | S. cerevisiae deletion strains, locus YKL009W, strain mrt4, stronger effect = lower value 1.05 | S. cerevisiae deletion strains, locus YKL068W, stronger effect = lower value 0.982 | S. cerevisiae deletion strains, locus YKL085W, strain MDH1 (second series), stronger effect = lower value 0.989 | S. cerevisiae deletion strains, locus YKL085W, strain MDH1, stronger effect = lower value 0.989 | S. cerevisiae deletion strains, locus YKL160W, strain elf1, stronger effect = lower value 0.971 | S. cerevisiae deletion strains, locus YKL190W, strain CNB1, stronger effect = lower value 0.998 | S. cerevisiae deletion strains, locus YKR001C, strain vps1, stronger effect = lower value 1.02 | S. cerevisiae deletion strains, locus YKR091W, strain srl3, stronger effect = lower value 0.99 | S. cerevisiae deletion strains, locus YLL001W, strain dnm1, stronger effect = lower value 0.97 | S. cerevisiae deletion strains, locus YLL026W, stronger effect = lower value 0.991 | S. cerevisiae deletion strains, locus YLL041C, strain sdh2, stronger effect = lower value 0.99 | S. cerevisiae deletion strains, locus YLR027C, strain aat2, stronger effect = lower value 0.997 | S. cerevisiae deletion strains, locus YLR039C, strain RIC1, stronger effect = lower value 0.978 | S. cerevisiae deletion strains, locus YLR058C, strain SHM2, stronger effect = lower value 0.994 | S. cerevisiae deletion strains, locus YLR102C, strain apc9, stronger effect = lower value 1.01 | S. cerevisiae deletion strains, locus YLR113W, strain HOG1, stronger effect = lower value 0.987 | S. cerevisiae deletion strains, locus YLR221C, strain rsa3, stronger effect = lower value 1 | S. cerevisiae deletion strains, locus YLR258W, strain gsy2, stronger effect = lower value 0.979 | S. cerevisiae deletion strains, locus YLR262C, strain YPT6 (second series), stronger effect = lower value 0.957 | S. cerevisiae deletion strains, locus YLR262C, strain YPT6, stronger effect = lower value 0.973 | S. cerevisiae deletion strains, locus YLR268W, strain sec22, stronger effect = lower value 1.04 | S. cerevisiae deletion strains, locus YLR320W, strain mms22, stronger effect = lower value 1.03 | S. cerevisiae deletion strains, locus YLR330W, strain CHS5, stronger effect = lower value 1 | S. cerevisiae deletion strains, locus YLR342W, strain FKS1 (second series), stronger effect = lower value 1.01 | S. cerevisiae deletion strains, locus YLR342W, strain FKS1, stronger effect = lower value 0.975 | S. cerevisiae deletion strains, locus YLR357W, strain rsc2, stronger effect = lower value 0.956 | S. cerevisiae deletion strains, locus YLR370C, strain arc18, stronger effect = lower value 0.988 | S. cerevisiae deletion strains, locus YLR371W, strain rom2, stronger effect = lower value 1.01 | S. cerevisiae deletion strains, locus YLR384C, strain iki3, stronger effect = lower value 0.96 | S. cerevisiae deletion strains, locus YLR418C, strain cdc73, stronger effect = lower value 1.01 | S. cerevisiae deletion strains, locus YML016C, strain PPZ1, stronger effect = lower value 1 | S. cerevisiae deletion strains, locus YML032C, strain rad52, stronger effect = lower value 1.04 | S. cerevisiae deletion strains, locus YML120C, strain ndi1, stronger effect = lower value 0.985 | S. cerevisiae deletion strains, locus YML124C, strain tub3, stronger effect = lower value 1.01 | S. cerevisiae deletion strains, locus YMR058W, strain fet3, stronger effect = lower value 0.998 | S. cerevisiae deletion strains, locus YMR078C, strain ctf18, stronger effect = lower value 1.02 | S. cerevisiae deletion strains, locus YMR125W, strain sto1, stronger effect = lower value 0.923 | S. cerevisiae deletion strains, locus YMR129W, stronger effect = lower value 0.971 | S. cerevisiae deletion strains, locus YMR205C, strain PFK2, stronger effect = lower value 0.985 | S. cerevisiae deletion strains, locus YMR223W, strain ubp8, stronger effect = lower value 1.02 | S. cerevisiae deletion strains, locus YMR231W, strain pep5, stronger effect = lower value 0.976 | S. cerevisiae deletion strains, locus YMR307W, strain GAS1, stronger effect = lower value 0.965 | S. cerevisiae deletion strains, locus YNL067W, strain RPL9B, stronger effect = lower value 0.998 | S. cerevisiae deletion strains, locus YNL071W, strain lat1, stronger effect = lower value 0.986 | S. cerevisiae deletion strains, locus YNL153C, strain GIM3, stronger effect = lower value 1.01 | S. cerevisiae deletion strains, locus YNL183C, strain NPR1, stronger effect = lower value 0.951 | S. cerevisiae deletion strains, locus YNL209W, strain ssb2, stronger effect = lower value 0.968 | S. cerevisiae deletion strains, locus YNL233W, strain BNI4, stronger effect = lower value 1 | S. cerevisiae deletion strains, locus YNL248C, strain rpa49, stronger effect = lower value 0.958 | S. cerevisiae deletion strains, locus YNL250W, strain rad50, stronger effect = lower value 1 | S. cerevisiae deletion strains, locus YNL271C, strain bni1, stronger effect = lower value 0.995 | S. cerevisiae deletion strains, locus YNL298W, strain CLA4, stronger effect = lower value 1.02 | S. cerevisiae deletion strains, locus YNL307C, strain MCK1, stronger effect = lower value 1.02 | S. cerevisiae deletion strains, locus YNL322C, strain KRE1 (second series), stronger effect = lower value 0.974 | S. cerevisiae deletion strains, locus YNR049C, strain mso1, stronger effect = lower value 0.979 | S. cerevisiae deletion strains, locus YNR052C, strain pop2, stronger effect = lower value 1.02 | S. cerevisiae deletion strains, locus YOL006C, strain TOP1, stronger effect = lower value 1.09 | S. cerevisiae deletion strains, locus YOL012C, strain htz1 1.01 | S. cerevisiae deletion strains, locus YOL147C, strain pex11, stronger effect = lower value 1.01 | S. cerevisiae deletion strains, locus YOR001W, strain rrp6, stronger effect = lower value 0.982 | S. cerevisiae deletion strains, locus YOR061W, strain CKA2, stronger effect = lower value 0.999 | S. cerevisiae deletion strains, locus YOR069W, strain VPS5, stronger effect = lower value 0.993 | S. cerevisiae deletion strains, locus YOR070C, strain gyp1, stronger effect = lower value 0.982 | S. cerevisiae deletion strains, locus YOR080W, strain dia2, stronger effect = lower value 0.983 | S. cerevisiae deletion strains, locus YOR083W, strain WHI5, stronger effect = lower value 0.988 | S. cerevisiae deletion strains, locus YOR106W, strain vam3, stronger effect = lower value 0.952 | S. cerevisiae deletion strains, locus YOR136W, strain idh2, stronger effect = lower value 1.02 | S. cerevisiae deletion strains, locus YOR144C, strain elg1, stronger effect = lower value 1.01 | S. cerevisiae deletion strains, locus YOR184W, strain ser1, stronger effect = lower value 1.02 | S. cerevisiae deletion strains, locus YOR231W, strain MKK1, stronger effect = lower value 0.98 | S. cerevisiae deletion strains, locus YOR265W, strain rbl2, stronger effect = lower value 0.976 | S. cerevisiae deletion strains, locus YOR270C, strain vph1, stronger effect = lower value 0.944 | S. cerevisiae deletion strains, locus YOR290C, strain snf2, stronger effect = lower value 1 | S. cerevisiae deletion strains, locus YOR316C, strain cot1, stronger effect = lower value 1.02 | S. cerevisiae deletion strains, locus YPL051W, strain arl3, stronger effect = lower value 0.986 | S. cerevisiae deletion strains, locus YPL078C, strain atp4, stronger effect = lower value 0.961 | S. cerevisiae deletion strains, locus YPL106C, strain sse1, stronger effect = lower value 0.954 | S. cerevisiae deletion strains, locus YPL240C, strain hsp82, stronger effect = lower value 0.976 | S. cerevisiae deletion strains, locus YPL256C, strain CLN2, stronger effect = lower value 1.05 | S. cerevisiae deletion strains, locus YPR119W, strain clb2, stronger effect = lower value 1.01 | S. cerevisiae deletion strains, locus YPR141C, strain kar3, stronger effect = lower value 0.994 | S. cerevisiae deletion strains, locus YPR163C, strain tif3, stronger effect = lower value 1.01 | S. cerevisiae deletion strains, locus YPR167C, strain met16, stronger effect = lower value 1.01 | S. cerevisiae deletion strains, strain wtn01, stronger effect = lower value 1.01 | S. cerevisiae strains, strain wild type, stronger effect = lower value 0.999
